Laboratory results published in PubChem BioAssay.
Active and inactive are the calls of the source.

Assays:
[1] = test system: Plasmodium falciparum Sir2 (PF13_0152, Sir2A); experiment: Plasmodium falciparum Sir2A binding compounds – biochemical, small-molecule microarray, 635 nm fluorescence, primary screen (AID 1098); conditions: fluorescence 635 nm, higher = more signal;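 further: score merges spot fluorescence intensity with its signal-to-noise ratio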
[2] = probe aDKK1 binding to arrayed compounds – biochemical, biotinylated probe, 635/667 nm fluorescence, primary screen (AID 1099); conditions: small-molecule microarray, higher = more signal;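 further: score merges 667nm spot fluorescence with signal to noise across triplicate slides; reference of the scale not given here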
[3] = probe aCHRDL2 binding to arrayed compounds – biochemical, biotinylated probe, 635/667 nm fluorescence, primary screen (AID 1100); conditions: small-molecule microarray, higher = more signal
[4] = change in splice reporter luminescence, either direction, cell-based, HEK293, spliceosome inhibition project, primary screen (AID 1101); conditions: HEK293 splicing luciferase reporter, 24 h, higher = more signal, called active from +8 up or from −8 down;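 further: HEK293 cells carrying a splicing-competent luciferase reporter gene; test concentration not given here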
[5] = biological target: Fibroblast growth factor 10 (Homo sapiens) (UniProt O15520); experiment: compounds binding fibroblast growth factor 10 – biochemical, small-molecule microarray, 635 nm fluorescence, primary screen (AID 1102); conditions: FGF10 binding, fluorescence 635 nm, higher = more signal
Chain of Fibroblast growth factor 10 (Homo sapiens) (O15520 whole entry, looked up): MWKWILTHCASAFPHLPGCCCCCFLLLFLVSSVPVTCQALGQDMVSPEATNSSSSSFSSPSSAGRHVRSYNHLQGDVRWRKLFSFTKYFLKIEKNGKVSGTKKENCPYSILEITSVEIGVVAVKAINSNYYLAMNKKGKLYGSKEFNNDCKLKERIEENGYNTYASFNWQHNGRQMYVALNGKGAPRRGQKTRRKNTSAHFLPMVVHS

[6] = test system: glycogen synthase kinase-3 (GSK3A per assay name; protocol says GSK3B); experiment: compounds binding glycogen synthase kinase-3 – biochemical, small-molecule microarray, 635 nm fluorescence, GSK3A, primary screen (AID 1103); conditions: fluorescence 635 nm, higher = more signal; further: the record names both GSK3A and GSK3B
[7] = biological target: Epidermal growth factor receptor (Homo sapiens) (UniProt P00533); experiment: compounds binding epidermal growth factor receptor – biochemical, small-molecule microarray, 635 nm fluorescence, primary screen (AID 1104); conditions: EGFR binding, higher = more signal;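 further: score merges 667 nm emission intensity with spot signal to noise over triplicate slides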
Chain of Epidermal growth factor receptor (Homo sapiens) (P00533 whole entry, looked up): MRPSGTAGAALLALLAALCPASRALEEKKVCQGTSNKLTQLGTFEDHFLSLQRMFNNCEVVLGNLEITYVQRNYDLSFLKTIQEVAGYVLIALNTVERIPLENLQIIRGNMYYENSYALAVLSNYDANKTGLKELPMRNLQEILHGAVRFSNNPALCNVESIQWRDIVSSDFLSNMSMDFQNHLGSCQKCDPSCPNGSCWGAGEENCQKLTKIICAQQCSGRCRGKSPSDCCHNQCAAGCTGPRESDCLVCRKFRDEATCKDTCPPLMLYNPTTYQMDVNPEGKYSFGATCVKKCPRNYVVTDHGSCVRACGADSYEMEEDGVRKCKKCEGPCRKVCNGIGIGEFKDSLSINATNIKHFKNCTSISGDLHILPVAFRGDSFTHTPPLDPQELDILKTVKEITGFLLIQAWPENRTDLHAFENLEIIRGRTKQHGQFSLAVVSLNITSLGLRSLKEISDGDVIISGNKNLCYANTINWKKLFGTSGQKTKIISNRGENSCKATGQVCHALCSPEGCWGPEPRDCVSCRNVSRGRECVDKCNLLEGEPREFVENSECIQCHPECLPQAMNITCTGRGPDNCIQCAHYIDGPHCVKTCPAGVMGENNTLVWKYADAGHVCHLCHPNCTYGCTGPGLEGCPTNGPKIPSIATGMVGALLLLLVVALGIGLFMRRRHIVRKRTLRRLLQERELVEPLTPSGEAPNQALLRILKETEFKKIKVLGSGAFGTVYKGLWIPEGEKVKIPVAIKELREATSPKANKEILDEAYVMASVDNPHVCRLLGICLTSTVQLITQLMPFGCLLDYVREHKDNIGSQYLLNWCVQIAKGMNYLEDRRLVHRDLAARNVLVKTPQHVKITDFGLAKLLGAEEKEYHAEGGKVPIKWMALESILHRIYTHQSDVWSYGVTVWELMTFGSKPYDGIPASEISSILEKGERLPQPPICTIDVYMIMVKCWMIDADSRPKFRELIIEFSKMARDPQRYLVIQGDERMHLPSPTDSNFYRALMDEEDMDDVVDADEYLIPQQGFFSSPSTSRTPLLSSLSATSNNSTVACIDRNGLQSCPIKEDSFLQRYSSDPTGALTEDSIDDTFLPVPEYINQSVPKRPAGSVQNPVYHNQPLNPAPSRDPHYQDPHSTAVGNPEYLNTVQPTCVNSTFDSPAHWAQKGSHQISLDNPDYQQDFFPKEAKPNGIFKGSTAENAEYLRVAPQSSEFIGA

[8] = biological target: Follistatin-related protein 3 (Homo sapiens) (UniProt O95633); experiment: compounds binding follistatin-related protein 3 – biochemical, small-molecule microarray, 635 nm fluorescence, primary screen (AID 1105); conditions: FSTL3 binding, higher = more signal;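 further: score merges emission near 667 nm and signal to noise per printed spot across three slides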
Chain of Follistatin-related protein 3 (Homo sapiens) (O95633 whole entry, looked up): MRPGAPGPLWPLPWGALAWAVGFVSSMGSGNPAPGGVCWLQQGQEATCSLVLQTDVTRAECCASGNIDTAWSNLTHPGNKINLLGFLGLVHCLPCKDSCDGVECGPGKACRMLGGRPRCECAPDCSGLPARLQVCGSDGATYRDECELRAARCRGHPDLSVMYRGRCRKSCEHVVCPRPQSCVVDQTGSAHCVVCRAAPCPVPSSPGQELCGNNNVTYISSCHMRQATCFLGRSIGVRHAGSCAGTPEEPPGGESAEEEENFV

[9] = biological target: Dickkopf-related protein 1 (Homo sapiens) (UniProt O94907); experiment: small molecules binding DKK1 protein – biochemical, small-molecule microarray, 635 nm fluorescence scan, primary screen (AID 1106); conditions: higher = more signal;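 further: score merges emission near 667 nm with signal to noise over three replicate slides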
Chain of Dickkopf-related protein 1 (Homo sapiens) (O94907 whole entry, looked up): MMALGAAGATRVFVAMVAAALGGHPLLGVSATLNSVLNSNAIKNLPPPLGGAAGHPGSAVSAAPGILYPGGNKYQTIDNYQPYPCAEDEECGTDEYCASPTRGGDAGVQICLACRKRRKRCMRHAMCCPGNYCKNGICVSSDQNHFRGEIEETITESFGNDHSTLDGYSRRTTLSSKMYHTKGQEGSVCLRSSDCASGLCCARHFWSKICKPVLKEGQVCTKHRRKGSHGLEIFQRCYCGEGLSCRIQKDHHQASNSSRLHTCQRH

[10] = test system: Inhibin beta A chain (activin A); experiment: small molecules binding activin A – biochemical, small-molecule microarray, 635 nm fluorescence scan, primary screen (AID 1107); conditions: INHBA, higher = more signal;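 further: mouse activin A protein probed at 4.33 µg/mL on printed slides; score merges bound-protein fluorescence near 667 nm with spot signal-to-noise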

Row | Compound | composite z-score [1] | composite z-score [2] | composite z-score [3] | z-score [4] | composite z-score [5] | composite z-score [6] | composite z-score [7] | composite z-score [8] | composite z-score [9] | composite z-score [10]
1 | COc1ccc([Si](C)(C)[C@@H]2[C@@H](CCO)O[C@]3(C(=O)N(Cc4ccccc4)c4ccc(N5C(=O)COc6ccccc65)cc43)[C@H]2C)cc1 | 0.845 | -0.0934 | 0.0637 | -1.21 (inactive) | 0.0677 | 0.0368 | -0.0505 | 0.0717 | 0.163 | 0.254
2 | COCCCNC(=O)[C@@H]1c2ccccc2C(=O)N(Cc2cc(F)cc(C(F)(F)F)c2)[C@H]1c1ccc(CO)cc1 | 1.69 | -0.0674 | 0.998 | -0.0265 (inactive) | -1.38 | -1.72 | -1.47 | -1.13 | -1.35 | -0.104
3 | O=c1c2ccc(Br)cc2nc(-c2ccccc2)n1Cc1cccc(O)c1 | 0.524 | 0.864 | 0.715 | -0.376 (inactive) | 0.528 | 0.476 | 0.145 | 0.547 | 0.0301 | 0.41
4 | COC(=O)C(CC#Cc1ccc2c(c1)[C@]1(C(=O)N2)[C@H](C(=O)N2CCc3cc(OC)c(OC)cc3C2)[C@H]2C(=O)O[C@H](c3ccccc3)[C@H](c3ccccc3)N2[C@@H]1c1ccc(OCCO)cc1)C(=O)OC | 1.08 | 0.0138 | 0.415 | -0.291 (inactive) | 1.39 | 1.3 | 0.732 | 0.94 | 0.544 | 0.614
5 | COC(=O)[C@@]1(Cc2ccc(F)cc2)[C@H]2c3cc(C(=O)N(C)C)n(Cc4ccc(C)c(F)c4F)c3C[C@H]2CN1C(=O)c1ccccc1 | 0.0477 | 0.871 | 1.03 | -0.509 (inactive) | 0.158 | -0.224 | 0.558 | -0.0326 | -0.693 | 1.39
6 | Cc1ccc(-c2cccc(=O)o2)cc1 | -0.466 | 0.0694 | -0.0115 | 0.613 (inactive) | -0.1 | -0.39 | 0.115 | 0.483 | 0.184 | 1.35
7 | COCCCNC(=O)[C@@]1(C)c2ccccc2C(=O)N(c2ccc(C)cn2)[C@H]1c1ccc(CO)cc1 | 0.963 | -0.748 | -0.75 | 0.532 (inactive) | -1.15 | -0.799 | -0.626 | -0.551 | -0.813 | 0.534
8 | COCC(=C=CC[C@@H](O)c1ccccc1OCCO)C[C@@H](O)c1ccccn1 | 0.378 | -0.0661 | -0.0356 | 0.141 (inactive) | 0.457 | 0.207 | -0.0982 | 0.322 | 0.0514 | 0.639
9 | O=C1C[C@@](C(=O)O)(c2ccc([N+](=O)[O-])cc2)[C@@H](c2ccc(CO)cc2)N1CC12CC3CC(CC(C3)C1)C2 | 1.23 | 0.28 | 0.771 | 0.66 (inactive) | 1.18 | 0.386 | 0.259 | 0.554 | -0.148 | 0.532
10 | CCCN1C(=O)[C@@]2(Cc3ccccc3)N=C(c3ccc(OCCCO)cc3)O[C@H]2c2ccccc21 | 1.61 | 0.0149 | 0.707 | -0.872 (inactive) | 0.926 | 1.14 | 0.234 | 0.63 | -0.234 | 1.14
11 | Cc1ccc(S[C@]2(C(=O)NCC(C)C)CC(=O)N(C3CCCCC3)[C@@H]2c2ccc(CO)cc2I)cc1 | 0.42 | 0.0006 | 0.421 | -1.4 (inactive) | 0.231 | 0.296 | 0.21 | 0.468 | -0.147 | 0.83
12 | COc1ccc(C(=O)Nc2ccc3c(c2)[C@]2(O[C@@H](CCO)[C@H]([Si](C)(C)c4ccc(OC)cc4)[C@H]2C)C(=O)N3Cc2ccccc2)cc1 | 0.663 | -0.0183 | -0.0221 | -3.4 (inactive) | 0.572 | 0.3 | 0.349 | 0.393 | 0.359 | 1.11
13 | CN(C)C(=O)[C@@]1(Cc2ccccc2N=[N+]=[N-])N=C(c2ccc(OCCCO)cc2)O[C@H]1c1ccccc1N=[N+]=[N-] | 0.974 | 1.19 | 0.7 | -0.167 (inactive) | 0.817 | 1.29 | 0.284 | 0.347 | 0.0393 | 1.28
14 | C=CCNC(=O)[C@H]1[C@@H]2C(=O)O[C@@H](c3ccccc3)[C@@H](c3ccccc3)N2[C@@H](c2ccc(O)cc2)[C@]12C(=O)N(C(=O)OCCOC)c1ccc(C#CC3(O)CCCCCC3)cc12 | 1.35 | 0.263 | 0.468 | 0.0928 (inactive) | 0.385 | 0.716 | 0.228 | 0.33 | 0.138 | 1.09
15 | COC(=O)[C@@]1(Cc2ccc(OC)cc2)[C@H]2c3cc(C(=O)N(C)C)n(CCF)c3C[C@H]2CN1C(=O)c1ccccc1 | 1.17 | 1.23 | 0.923 | -0.674 (inactive) | 0.601 | 1.14 | 0.185 | 1.03 | -0.123 | 0.854
16 | CC(C)C[C@@H]1NC(=O)[C@@H]2C[C@H](C(=O)NCCCC[N+](C)(C)C)[C@H](c3cccc(OCCO)c3)N2C1=O | 1.66 | -0.184 | -0.103 | -0.44 (inactive) | 0.59 | 0.914 | 0.357 | 1.31 | 1.95 | 0.88
17 | Cc1ccc(S[C@]2(C(=O)O)CC(=O)N(C3CCCCC3)[C@@H]2c2ccc(CO)cc2)cc1 | 1.37 | -0.0047 | 0.571 | 0.134 (inactive) | -0.256 | 0.739 | -0.172 | -0.365 | 0.234 | 0.378
18 | CN1C(=O)C2C=CC(C(O)COCc3ccccc3)N(Nc3ccccc3)C2C1=O (stereo not given) | 0.867 | -0.109 | 0.285 | 1.43 (inactive) | 0.558 | 0.453 | 0.132 | 1.06 | 0.0378 | 1.18
19 | C=CCC(OC(C)=O)[C@@H]1[C@@H](N(Cc2cccc3ccccc23)C(=O)Cc2ccc(F)cc2)c2cc(OCCCO)ccc2N1C(=O)Cc1ccc(OC)cc1 (stereo not given in full) | -0.44 | -0.0312 | 0.0398 | -1.07 (inactive) | 0.398 | -0.0555 | -0.0723 | 0.665 | 0.104 | 1.25
20 | C=CCOC(=O)[C@H]1[C@@H]2C(=O)O[C@@H](c3ccccc3)[C@@H](c3ccccc3)N2[C@@H](c2ccc(OCCOC(=O)[C@H]3C[C@H]4C(=O)N[C@@H](CCCCN(C)C)C(=O)N4[C@H]3c3ccc(O)cc3)cc2)[C@]12C(=O)Nc1ccccc12 | 0.436 | 0.638 | 0.4 | -0.226 (inactive) | 1 | 0.957 | 0.606 | 1.4 | 0.805 | 1.04
21 | COC(=O)[C@H]1N=C(c2ccc(OCCCO)cc2)O[C@H]1c1ccccc1CN=[N+]=[N-] | 0.555 | 0.613 | 1.22 | -0.0171 (inactive) | -0.418 | -1.04 | -0.771 | -0.605 | -1.56 | 0.635
